In the library only some 1.3% were active in any assay of this set; here they are far more common.
12-LOX inh = blocks human arachidonate 12S-lipoxygenase. purified 12hLO, xylenol orange hydroperoxide absorbance. Potency, µM (top dose mostly 108 µM), for the others: at the highest dose activity change, negative = inhibition, actives largely listed as inhibitors. 580,000 compounds, 1.1% hits. P18054; also: % is scaled to controls: 0 for no effect and ±100 for the full control effect
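Purified human 12hLO at 150 nM in 25 mM Hepes, 0.01% Triton X-100, pH 7.0, preincubated 15 min at room temperature with compound. Reaction started with 40 uM arachidonic acid, 30 min at room temperature. Hydroperoxide measured by Fe-xylenol orange, 573/405 nm absorbance ratio.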
EPAC2 agonist = activates human EPAC2 exchange factor; 360,000 compounds, 0.079% hits; AID 720711; Potency, µM (titrated, usually from 154 µM), without a hit: at the highest dose activation, actives largely listed as activators; EPAC2 activation, biochemical qHTS; response scale: 100% = 6.5 mM cAMP response; also: nearly all actives have a fitted effect of over 50% in size
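qHTS, titration series. 100 nM EPAC2 / 250 nM Rap1B-BODIPY-GDP / 50 uM GDP; RT; ex 480/em 540 nm, 5-min reads to 30 min. Norm. to 6.5 mM cAMP = activation.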
EPAC1 antag = blocks human EPAC1 exchange factor; O95398; EPAC1 GEF assay, Rap1b-BODIPY-GDP exchange fluorescence; Potency, µM (titrated, usually from 115 µM), for the others: top-dose activity change, negative = inhibition, actives largely listed as inhibitors; 360,000 compounds, 0.14% hits; AID 720709;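 also: plate controls were vehicle for no effect and positive control for full effect; nearly all actives have a fitted effect of over 50% in size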
EPAC2 antag = blocks human EPAC2 exchange factor | Potency, µM (titrated, usually from 114 µM), without a hit: at the top dose activity, negative = inhibition, actives largely listed as inhibitors | 360,000 compounds, 0.18% hits | Q8WZA2 | EPAC2 GEF exchange of Rap1B-BODIPY-GDP, fluorescence; also: % is scaled to controls: 0 for no effect and ±100 for the full control effect; nearly all actives have a fitted effect of over 45% in size
EPAC1 agonist = activates human EPAC1 exchange factor; Potency, µM (series often up to 154 µM), inactives show at the highest dose activation, usual class: activators; 360,000 compounds, 0.073% hits; O95398; EPAC1 agonist qHTS, biochemical assay; response scale: 100% = response to 6.5 mM cAMP; also: nearly all actives have a fitted effect of over 60% in size
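Read-out is the fluorescence drop as BODIPY-GDP leaves Rap1B (480 nm excitation, 540 nm emission), recorded every 5 minutes over 30 minutes. Reactions held 100 nM EPAC1, 250 nM Rap1B–BODIPY-GDP and 50 uM GDP, with 6.5 mM cAMP setting full activation.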
USP1-UAF1 inh = USP1/UAF1 (human) deubiquitinase inhibition | recombinant USP1/UAF1, Ub-Rhodamine cleavage fluorescence | Potency, µM (series often up to 57.1 µM), for inactives: at the highest dose activity change, negative = inhibition, usual class: inhibitors | 390,000 compounds, 0.23% hits | AID 743255; also: % is scaled to controls: 0 for no effect and ±100 for the full control effect; nearly all actives have a fitted effect of over 60% in size
Target sequence (O94782 whole entry, looked up): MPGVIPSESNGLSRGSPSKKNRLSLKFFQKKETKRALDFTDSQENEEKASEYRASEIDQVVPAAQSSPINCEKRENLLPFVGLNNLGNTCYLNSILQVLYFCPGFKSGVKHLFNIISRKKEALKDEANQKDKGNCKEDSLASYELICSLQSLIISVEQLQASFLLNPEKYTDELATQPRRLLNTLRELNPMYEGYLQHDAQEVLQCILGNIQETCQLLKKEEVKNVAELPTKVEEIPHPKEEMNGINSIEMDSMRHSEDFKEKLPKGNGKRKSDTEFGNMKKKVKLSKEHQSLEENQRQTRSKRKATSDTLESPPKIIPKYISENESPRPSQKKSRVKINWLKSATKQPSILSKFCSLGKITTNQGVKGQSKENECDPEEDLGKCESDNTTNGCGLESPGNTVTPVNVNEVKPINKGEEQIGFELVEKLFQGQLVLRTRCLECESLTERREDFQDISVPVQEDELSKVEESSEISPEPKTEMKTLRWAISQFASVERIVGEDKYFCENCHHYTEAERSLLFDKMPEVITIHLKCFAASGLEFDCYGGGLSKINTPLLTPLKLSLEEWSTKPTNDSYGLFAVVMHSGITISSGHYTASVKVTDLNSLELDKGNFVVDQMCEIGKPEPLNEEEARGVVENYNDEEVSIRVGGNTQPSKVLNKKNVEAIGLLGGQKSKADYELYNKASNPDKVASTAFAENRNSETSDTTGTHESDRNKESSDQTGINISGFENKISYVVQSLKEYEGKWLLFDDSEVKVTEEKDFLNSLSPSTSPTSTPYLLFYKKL
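In this screen, compounds sit with the deubiquitinase complex (1nM) for 15 min at room temperature before Ub-Rho is added at 150nM final. Fluorescence rise is then followed for 6 reads every 60 seconds.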
Starred values were filed as active, the others as inactive; [ ] = remark or other dose. Calls follow the shape of the dose curve; as a rule, active = well fitted curve in the direction sought with a large enough effect; inconclusive = small, poorly fitted or top-dose-only effect, or another doubt; inactive = no such curve, though single readings can be large; an effect the other way counts as inactive or inconclusive. Potency is read from the fitted curve at half-maximal effect.

What do the screens show for `C[C@@H]1CN([C@@H](C)CO)C(=O)c2cc(C#CC3CCCCC3)cnc2O[C@@H]1CN(C)S(=O)(=O)c1ccc(F)cc1`?
12-LOX inh: 40µM*; EPAC2 agonist: -2%; EPAC1 antag: 10%; EPAC2 antag: 8%; EPAC1 agonist: -5%; USP1-UAF1 inh: -20%

What do the screens show for `COC(=O)c1ccccc1-c1c2ccc(=N)cc-2oc2cc(N)ccc12`?
12-LOX inh: 1%; EPAC2 agonist: 0%; EPAC1 antag: 32µM*; EPAC2 antag: inconclusive; EPAC1 agonist: -9%; USP1-UAF1 inh: -101%

What do the screens show for `CCCNC(=O)NC(=O)COC(=O)c1cc(C)nc2ccccc12`?
12-LOX inh: 0%

How did CCOC1=CC2=C(C(=O)C(Cl)=CC2=O)[C@@H]2CN(S(=O)(=O)c3ccc(C)cc3)[C@@H](c3ccccc3)[C@H]12 do in these assays?
12-LOX inh: 0.89µM*; EPAC2 agonist: 2%; EPAC1 antag: 56µM*; EPAC2 antag: -4%; EPAC1 agonist: -5%

Results for CCc1ccc(C(=O)NNc2ccc(C)c(Cl)c2)cc1 ?
12-LOX inh: 16µM*; EPAC2 agonist: 11%; EPAC1 antag: -13%; EPAC2 antag: -7%; EPAC1 agonist: 4%; USP1-UAF1 inh: -1%

Results for COc1ccccc1-c1cc(C(=O)O)c2cccc(C)c2n1 ?
12-LOX inh: 10µM*

Results for CC1(C)CC(CCN2CCCCC2)(c2cccc(C(F)(F)F)c2)CCO1 (centres undefined) ?
12-LOX inh: 1.8µM*

Results for FC(F)(F)c1cnc(NNC(=S)Nc2ccc(Cl)cc2)c(Cl)c1 ?
12-LOX inh: 45µM*; EPAC2 agonist: -18%; EPAC1 antag: -1%; EPAC2 antag: -2%; EPAC1 agonist: -5%; USP1-UAF1 inh: -22%

How did O=C(c1ccccc1)c1ccc(OC(=O)c2cccs2)cc1 do in these assays?
12-LOX inh: -2%

What do the screens show for `COC(=O)c1ccccc1-c1ccc(/C=N/NC(=O)c2cc3ccccc3o2)o1`?
12-LOX inh: 1%; EPAC2 agonist: 20%; EPAC1 antag: -3%; EPAC2 antag: -3%; EPAC1 agonist: 18%; USP1-UAF1 inh: -18%

Results for Clc1ccc(CNC2CCCC2)c(Cl)c1 ?
12-LOX inh: -1%; EPAC2 agonist: 4%; EPAC1 antag: 24%; EPAC2 antag: 23%; EPAC1 agonist: 6%; USP1-UAF1 inh: 3%

What do the screens show for `O=C(CN1CCC2(CC1)OCCO2)Nc1cc(Cl)cc(Cl)c1`?
12-LOX inh: 12%

How did C(=C\c1ccccc1)/C=N/Nc1nc2ccccc2s1 do in these assays?
12-LOX inh: 11%; EPAC2 agonist: 17%; EPAC1 antag: 2%; EPAC2 antag: 5%; EPAC1 agonist: 16%; USP1-UAF1 inh: inconclusive

What do the screens show for `COc1ccc(NC(=O)Cn2c(C(=O)c3ccc(Cl)cc3)nc3ccccc32)c(OC)c1`?
12-LOX inh: -13%

How did O=C(/C=C/c1cccc(O)c1)c1cccnc1 do in these assays?
12-LOX inh: -10%; EPAC2 agonist: 8%; EPAC1 antag: 3%; EPAC2 antag: 4%; EPAC1 agonist: 8%; USP1-UAF1 inh: 7%

What do the screens show for `Cc1cccc(C(=O)NC(=S)NCc2ccccc2)c1`?
12-LOX inh: inconclusive; EPAC2 agonist: 18%; EPAC1 antag: -15%; EPAC2 antag: 4%; EPAC1 agonist: 3%; USP1-UAF1 inh: -22%

What do the screens show for `COc1ccc(C(=O)NC(=S)Nc2ccc(S(=O)(=O)Nc3cc(OC)ncn3)cc2)cc1`?
12-LOX inh: 10µM*; EPAC2 agonist: 2%; EPAC1 antag: -8%; EPAC2 antag: -4%; EPAC1 agonist: -4%; USP1-UAF1 inh: -3%

How did O=C(O)CCc1ccc(S(=O)(=O)Nc2cccc3c2CCCC3)cc1 do in these assays?
12-LOX inh: 0%

What do the screens show for `O=C(NC(=S)NCc1ccco1)c1ccccc1`?
12-LOX inh: -13%; EPAC2 agonist: -4%; EPAC1 antag: 6%; EPAC2 antag: 6%; EPAC1 agonist: -1%; USP1-UAF1 inh: -1%

What do the screens show for `COc1ccc(CN2CCNC(=O)C2CC(=O)NC2CCCCCC2)c(C)c1C` (centres undefined)?
12-LOX inh: 32µM*; EPAC2 agonist: 5%; EPAC1 antag: 7%; EPAC2 antag: 18%; EPAC1 agonist: -5%; USP1-UAF1 inh: -21%

How did CC(C)(C)OC(=O)COc1ccc2c(-c3cc4ccccc4oc3=O)cc(=O)oc2c1 do in these assays?
12-LOX inh: 3%

What do the screens show for `C(=C\c1ccco1)/c1ccc2ccccc2n1`?
12-LOX inh: 40µM*; EPAC2 agonist: 16%; EPAC1 antag: -13%; EPAC2 antag: -1%; EPAC1 agonist: -1%; USP1-UAF1 inh: -17%

How did CCNC(=O)COC(=O)c1cc(-c2ccco2)nc2ccccc12 do in these assays?
12-LOX inh: 7.1µM*; EPAC2 agonist: 7%; EPAC1 antag: -9%; EPAC2 antag: -5%; EPAC1 agonist: 1%; USP1-UAF1 inh: -4%

What do the screens show for `COc1ccc(C(C(=O)O)N2CCN(Cc3csc(C)n3)CC2)c(C)c1` (centres undefined)?
12-LOX inh: 22µM*

What do the screens show for `Cn1c(=O)c2[nH]c(SCCN3CCOCC3)nc2n(C)c1=S`?
12-LOX inh: 32µM*; EPAC2 agonist: 16%; EPAC1 antag: -9%; EPAC2 antag: -1%; EPAC1 agonist: 9%; USP1-UAF1 inh: 10%

What do the screens show for `Cc1nonc1CN1CCN(C(C(=O)O)c2c[nH]c3ccc(Cl)cc23)CC1` (centres undefined)?
12-LOX inh: 2%

What do the screens show for `BrC(=C\c1ccccc1)/C=N/Nc1ccc2nncn2n1`?
12-LOX inh: -12%; EPAC2 agonist: 13%; EPAC1 antag: -17%; EPAC2 antag: -8%; EPAC1 agonist: 5%; USP1-UAF1 inh: inconclusive

How did O=C(O)c1cc(-c2ccccn2)nc2ccc(Cl)cc12 do in these assays?
12-LOX inh: -9%

Results for O=C(NCc1ccccc1)c1ccc2nc(-c3ccco3)c(-c3ccco3)nc2c1 ?
12-LOX inh: inconclusive; EPAC2 agonist: -2%; EPAC1 antag: 32µM*; EPAC2 antag: -1%; EPAC1 agonist: 1%; USP1-UAF1 inh: inconclusive

Results for Cc1cccc(C(=O)Nc2c(N3CCCC3)c3ccccc3oc2=O)c1 ?
12-LOX inh: -44%

Results for COC(=O)[C@@]1(Sc2ccc(C)cc2)CC(=O)N[C@@H]1c1ccco1 ?
12-LOX inh: 40µM*; EPAC2 agonist: 7%; EPAC1 antag: -2%; EPAC2 antag: -6%; EPAC1 agonist: 8%

How did N#Cc1ccc(CN2CCC3(C2)C(=O)N(c2ccccc2)c2ccccc23)cc1 (centres undefined) do in these assays?
12-LOX inh: 6%[6.33 µM]

From PubChem
